Results on 40 molecules are retold here after PubChem BioAssay (Tox21).

Records with an inconclusive call do not appear. A call without a number means that no potency is given here. A number with no mark means an inactive call. Activity calls are given as the source filed them. The call rests on the fitted dose curve; in most records, active means well fitted inhibition curve with a large enough effect in the repeat runs; inconclusive means weak or mixed curves; inactive means flat fitted curve, though single readings scatter.
Potency means the concentration at half of the fitted maximal effect.

In the experiment the target is Voltage-gated inwardly rectifying potassium channel KCNH2 (Homo sapiens) (UniProt Q12809). The experiment is described as follows: Human Ether-a-go-go-Related Gene (hERG) channel small molecule antagonists: fluorescence cell-based qHTS assay (AID 1671200). Further: nearly all actives have a fitted effect of over 50% in size. As to conditions: hERG-U2OS cells, FluxOR thallium flux fluorescence; series mostly up to 76.8 µM; activity change, negative = inhibition: at the top concentration. The source says: National Center for Advancing Translational Sciences [NCATS]
Voltage-gated inwardly rectifying potassium channel KCNH2 (Homo sapiens), sequence (Q12809 whole entry, looked up): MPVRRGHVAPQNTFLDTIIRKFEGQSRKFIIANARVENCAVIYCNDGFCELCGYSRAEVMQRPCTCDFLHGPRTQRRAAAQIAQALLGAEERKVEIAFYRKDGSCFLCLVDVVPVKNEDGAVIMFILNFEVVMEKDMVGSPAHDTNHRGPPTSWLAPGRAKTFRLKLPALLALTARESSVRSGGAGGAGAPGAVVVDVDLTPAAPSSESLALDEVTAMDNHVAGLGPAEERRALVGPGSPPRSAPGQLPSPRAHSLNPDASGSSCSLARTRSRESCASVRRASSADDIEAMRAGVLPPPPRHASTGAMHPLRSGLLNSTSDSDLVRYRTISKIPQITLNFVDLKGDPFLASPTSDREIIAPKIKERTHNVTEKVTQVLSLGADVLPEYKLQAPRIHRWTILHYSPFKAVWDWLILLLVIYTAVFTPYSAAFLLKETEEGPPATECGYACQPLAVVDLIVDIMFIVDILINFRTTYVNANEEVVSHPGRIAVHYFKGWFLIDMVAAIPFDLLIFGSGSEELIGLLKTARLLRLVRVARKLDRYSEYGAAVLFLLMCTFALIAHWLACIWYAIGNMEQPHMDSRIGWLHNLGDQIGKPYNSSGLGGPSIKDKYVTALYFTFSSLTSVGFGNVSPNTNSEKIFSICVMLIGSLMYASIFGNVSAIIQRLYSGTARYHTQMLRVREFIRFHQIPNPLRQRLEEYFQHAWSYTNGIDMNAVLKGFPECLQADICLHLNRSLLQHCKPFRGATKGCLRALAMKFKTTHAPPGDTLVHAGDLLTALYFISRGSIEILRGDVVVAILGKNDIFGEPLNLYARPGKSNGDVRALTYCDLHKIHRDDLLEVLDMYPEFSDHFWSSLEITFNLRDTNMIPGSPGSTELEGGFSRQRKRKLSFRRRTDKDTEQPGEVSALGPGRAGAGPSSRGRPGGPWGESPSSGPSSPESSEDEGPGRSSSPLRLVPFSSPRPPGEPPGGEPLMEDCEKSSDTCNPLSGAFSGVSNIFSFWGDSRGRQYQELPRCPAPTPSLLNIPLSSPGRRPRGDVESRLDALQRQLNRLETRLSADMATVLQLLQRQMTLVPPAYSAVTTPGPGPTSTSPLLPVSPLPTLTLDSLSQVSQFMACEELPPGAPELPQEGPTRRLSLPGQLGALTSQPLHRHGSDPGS
U.S. Environmental Protection Agency [EPA]
National Institutes of Environmental Health Sciences [NIEHS]
National Toxicology Program [NTP]
U.S. Food and Drug Administration [FDA]
Mutations in the hERG channel cause Long QT (LQT) syndrome. LQT syndrome is a cardiac disorder which can cause ventricle arrhythmia and sudden death. Additionally, compounds which block the hERG channel can cause acquired LQT syndrome. Several FDA approved drugs have been removed from the market due to their hERG blocking activity. A cell-based hERG channel inhibition assay can be used to screen chemical compounds that inhibit hERG channel. This assay measures hERG channel activity using thallium ions as surrogate ions to measure potassium into the cells.
Tox21 Assay Protocol Summary:
hERG-U2OS cells were resuspended in culture medium and dispensed into 1536-well, black wall/clear-bottom plates at 1000cells/well/3uL using a Multidrop Combi dispenser (Thermo Fisher, Waltham, MA). After plates were incubated at 37 C overnight, 3 uL of Loading Buffer provided by FluxOR II Potassium Ion Channel Assay kit (Thermo, Carlsbad, CA) was added to each well. The assay plates were then incubated at room temperature in the dark for 1h. […] After the assay plates were incubated at room temperature for 10 min, 1 uL of Stimulus Buffer provided by FluxOR II Potassium Ion Channel Assay kit was added into each well and fluorescence intensity (480nm excitation/540nm emission) was continuously measured for 2 min at 1 second intervals using a Functional Drug Screening System (FDSS) 7000EX kinetic plate reader (Hamamatsu, Japan).
In general terms: Block of hERG is tested as a sign of cardiac risk.
On to `Cc1cc(Cc2ccc(N)c(C)c2)ccc1N`, for which the Potency result is “inactive”. The same measure, in the same setting: as for `CC(C)Cc1ccccc1`, the entry is “inactive”.

In the case of `CCCCC(CC)COC(=O)/C=C\C(=O)OCC(CC)CCCC` (stereo not given), the Potency result was “inactive”. Same read-out and setting: as for `CS(=O)(=O)c1ccc([C@@H](O)[C@@H](CO)NC(=O)C(Cl)Cl)cc1`, the entry is “inactive”; as for `Cc1cc(=O)[nH]c(C(C)C)n1`, “inactive”; as for `O=Nc1ccc(O)cc1`, “inactive”.

Take `CCCCCCCCCC(=O)O`: the Potency result was “inactive”. Same read-out and setting: as for `CCc1ccc(O)cc1`, the entry is “inactive”; as for `CC(C)(CO)COC(=O)C(C)(C)CO`, “inactive”; as for `Cc1cc(O)c2c(c1)C(=O)c1cc(O)cc(O)c1C2=O`, “inactive”.

With `C=C1C2CCC(C2)C1(C)C` (stereo not given), the Potency result is “inactive”.

In the case of `OCCOCCOCCOCCO`, the Potency result is “inactive”. On the same count and under the same terms, as for `COC(=O)c1ccccc1O`, the entry is “inactive”; as for `OC[C@@H](O)[C@@H](O)[C@H](O)[C@@H](O)CO`, “inactive”. For `CCCCCCCCC`, the Potency entry was “inactive”. Still for that read-out and setting: as for `CCCCCCCCCCC=CC1CC(=O)OC1=O` (stereo not given), the entry is “inactive”; as for `CCc1ccccc1O`, “inactive”. On the same count and under the same terms, the entry for `COCC(C)O` (stereo not given) is “inactive”; for `CCCCOCCO` it is “inactive”; for `CCCCC(CC)COC(C)=O` (stereo not given) it is “inactive”. On the same count and under the same terms, as for `NS(=O)(=O)c1cc2c(cc1Cl)NC=NS2(=O)=O`, the entry is “inactive”. In the case of `O=C(c1ccc(O)cc1)c1ccc(O)cc1O`, the Potency entry was “inactive”.

Turning to `CCCCCCCCCCCCOCC1CO1` (stereo not given), the Potency result is “inactive”.

`CCC(=O)O`: the Potency result is “inactive”. Still for that read-out and setting: as for `CC1Cc2ccccc2N1NC(=O)c1ccc(Cl)c(S(N)(=O)=O)c1` (stereo not given), the entry is “inactive”. The same measure, in the same setting: as for `Oc1ccc(OCc2ccccc2)cc1`, the entry is “inactive”; as for `C=C1CC[C@H](O)CC1=C/C=C1\CCC[C@]2(C)[C@@H]([C@H](C)/C=C/[C@H](C)C(C)C)CC[C@@H]12`, “inactive”. Regarding `CC1CC(OC(=O)c2ccccc2O)CC(C)(C)C1` (stereo not given), the “activity change, negative = inhibition” value was -9.51%.

As to `OCC#CCO`, the Potency entry is “inactive”.

Regarding `CC1(C)O[C@@H]2C[C@H]3[C@@H]4C[C@H](F)C5=CC(=O)CC[C@]5(C)[C@H]4[C@@H](O)C[C@]3(C)[C@]2(C(=O)CO)O1`, the Potency result was “inactive”. On the same count and under the same terms, as for `Cn1c([N+](=O)[O-])cnc1COC(N)=O`, the entry is “inactive”; as for `CC(=O)CCc1ccccc1`, “inactive”; as for `OC[C@@H](O)[C@H](O)[C@H](O)[C@@H](O)CO`, “inactive”. Same read-out and setting: as for `CC[Si](OC(C)=O)(OC(C)=O)OC(C)=O`, the entry is “inactive”. On the same count and under the same terms, as for `CN(C)c1ccc(C(=N)c2ccc(N(C)C)cc2)cc1`, the figure is 48.4 µM (active); as for `O=C1N=C(O)CN1/N=C/c1ccc(-c2ccc([N+](=O)[O-])cc2)o1`, “inactive”; as for `O=[N+]([O-])c1cc(N(CCO)CCO)ccc1NCCO`, “inactive”.

For the molecule `CS(=O)(=O)Nc1ccc([N+](=O)[O-])cc1Oc1ccccc1`, the Potency result is “inactive”. For `C/C=C(C)/C=C/C=C(C)C`, the Potency result is “inactive”.

Take `Oc1c(Cl)cc(Cl)c(Cl)c1Cl`: the Potency result was “inactive”.
